HEK293 tox: kills HEK 293 cells; HEK 293 viability, ATP luminescence (CellTiter-Glo), 48-72 h; 6.6% of 94,000 active; AID 1345083; Potency, µM (series often up to 115 µM), inactives show at the top dose activity change, negative = cytotoxicity, usual class: inhibitors; note: % is set by controls: 0 for no effect and ±100 for the full control effect; nearly all actives have a fitted effect of over 60% in size
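qHTS cytotoxicity; HEK 293, 250 cells/well; compound pinned; 48 or 72 hr, 37 degree Celsius, 5% CO2, 95% humidity; CellTiter-Glo, 10 min RT; luminescence (ATP).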
FLuc inh-1: inhibitors of firefly (Photinus pyralis) luciferase | AID 1347043 | purified P. pyralis luciferase, luminescence, biochemical | P08659 | 2.5% of 76,000 active | Potency, µM (highest dose often 115 µM), actives largely listed as inhibitors; note: % is set by controls: 0 for no effect and ±100 for the full control effect; nearly all actives have a fitted effect of over 65% in size
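Inhibitors were tested against purified firefly luciferase in a biochemical, low-substrate format (both substrates at 10uM) and luminescence measured with a CCD imager.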
NIH3T3 tox: NIH 3T3 cell cytotoxicity; 4.3% of 94,000 active; Potency, µM (titrated, usually from 96.7 µM), for inactives: at the highest dose activity change, negative = cytotoxicity, actives largely listed as inhibitors; NIH 3T3 viability, CellTiter-Glo ATP luminescence, 48-72 h; AID 1345082; note: % is set by controls: 0 for no effect and ±100 for the full control effect; nearly all actives have a fitted effect of over 55% in size
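Mouse fibroblast NIH 3T3 cells, 400 per well, received compound via pintool and were incubated for 48 or 72 hr prior to CellTiter-Glo ATP luminescence measurement.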
hNpr1 antagonist: human Npr1 receptor antagonism. P16066. HEK293 hNpr1 GloSensor cGMP, ANP-stimulated luminescence. Potency, µM (titrated, usually from 46.3 µM), for inactives: at the top dose activity change, negative = inhibition, most hits filed as inhibitors. 1.6% of 76,000 active; calls by dose curve; note: % is set by controls: 0 for no effect and ±100 for the full control effect; nearly all actives have a fitted effect of over 60% in size
Target sequence (P16066 whole entry, looked up): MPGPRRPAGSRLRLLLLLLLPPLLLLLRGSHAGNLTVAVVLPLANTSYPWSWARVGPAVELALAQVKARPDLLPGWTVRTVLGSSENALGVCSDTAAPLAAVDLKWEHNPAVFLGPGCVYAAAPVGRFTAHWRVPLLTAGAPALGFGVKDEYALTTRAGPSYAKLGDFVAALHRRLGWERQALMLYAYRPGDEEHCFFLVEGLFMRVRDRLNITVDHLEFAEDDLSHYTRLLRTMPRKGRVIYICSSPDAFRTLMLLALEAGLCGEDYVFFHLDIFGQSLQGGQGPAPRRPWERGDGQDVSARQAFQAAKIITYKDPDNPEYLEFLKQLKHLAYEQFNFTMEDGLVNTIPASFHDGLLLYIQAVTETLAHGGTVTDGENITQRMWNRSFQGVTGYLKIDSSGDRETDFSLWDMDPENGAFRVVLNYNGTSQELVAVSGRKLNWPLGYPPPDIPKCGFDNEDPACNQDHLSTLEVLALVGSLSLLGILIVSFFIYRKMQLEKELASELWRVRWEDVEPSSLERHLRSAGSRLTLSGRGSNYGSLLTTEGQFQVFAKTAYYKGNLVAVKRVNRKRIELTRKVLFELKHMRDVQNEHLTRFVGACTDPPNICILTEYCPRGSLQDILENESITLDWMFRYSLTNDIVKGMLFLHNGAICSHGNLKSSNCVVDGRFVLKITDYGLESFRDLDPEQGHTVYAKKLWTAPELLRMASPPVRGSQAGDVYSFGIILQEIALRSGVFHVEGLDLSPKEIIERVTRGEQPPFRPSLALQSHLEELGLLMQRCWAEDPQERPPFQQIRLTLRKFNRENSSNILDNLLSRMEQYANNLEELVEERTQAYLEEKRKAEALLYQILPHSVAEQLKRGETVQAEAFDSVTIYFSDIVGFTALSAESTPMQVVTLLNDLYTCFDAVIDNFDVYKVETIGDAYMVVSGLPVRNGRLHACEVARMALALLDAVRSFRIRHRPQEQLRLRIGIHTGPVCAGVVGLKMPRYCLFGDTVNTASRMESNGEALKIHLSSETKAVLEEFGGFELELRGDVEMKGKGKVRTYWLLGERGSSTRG
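Compound pre-incubated 30 min at room temperature on GloSensor-loaded HEK293 cells stably carrying hNpr1 and the pGS-40F cGMP biosensor. Stimulation uses hNppA at 0.1 nM final; luminescence is taken at baseline and 20 min post-agonist.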
FLuc SDR -ATP: stabilizes firefly luciferase without ATP | shares compounds with FLuc inh-1 | Purified FLuc-C-HiBiT, Nano-Glo HiBiT luminescence, no ATP | Potency, µM (highest dose often 32.7 µM), for the others: top-dose activation (signal gain), usual class: activators | 7.8% of 1,300 active; note: nearly all actives have a fitted effect of over 55% in size
FLuc SDR ATP: firefly luciferase binding stabilization, ATP added; AID 1963319; purified FLuc-C-HiBiT + ATP, HiBiT complementation luminescence; 8.7% of 1,300 active; Potency, µM (highest dose often 32.7 µM), for the others: top-dose activation (gain of signal), actives largely listed as activators; shares compounds with FLuc inh-1;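 note: signal reports ligand binding via conformational change of the enzyme rather than luciferase catalysis; % of control where 0% means no effect; nearly all actives have a fitted effect of over 55% in size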
FLuc inh-2: blocks firefly luciferase enzymatic activity; Potency, µM (titrated, usually from 32.7 µM), for inactives: at the top dose activity change, negative = inhibition, usual class: inhibitors; AID 1963320; purified FLuc-C-HiBiT enzyme, luciferin luminescence; 42% of 1,300 active; shares compounds with FLuc inh-1; note: % is set by controls: 0 for no effect and ±100 for the full control effect; nearly all actives have a fitted effect of over 70% in size
* hit, by the source's call; i = inactive; ? = inconclusive; . = no result given; [ ] = remark or other dose. The list is not random: actives were taken first. Their share in the collection is about 11%. Unless noted, calls come from the whole dose curve; as a rule, active = well fitted curve in the direction sought with a large enough effect; inconclusive = small, poorly fitted or top-dose-only effect, or another doubt; inactive = no such curve, though single readings can be large; an effect the other way counts as inactive or inconclusive. Potency is the fitted concentration of half-maximal effect.

SMILES	HEK293 tox	FLuc inh-1	NIH3T3 tox	hNpr1 antagonist	FLuc SDR -ATP	FLuc SDR ATP	FLuc inh-2
Cc1cccc(NC(=O)N2CCc3c(C(=O)NC(C)(C)C)cccc32)c1	?	7.1µM*	-14%	-12%	?	?	8.8µM*
CCN1CCN(CCCNC(=O)C2N(c3ccc(OC)cc3)C(=O)C23CCCCC3)CC1 (stereo unspecified)	-1%	i	-5%	3%	.	.	.
CC(=O)Nc1ccc(CN2CCc3nc(C(C)C)nc(-c4ccc(Cl)cc4)c3CC2)cc1	?	.	-27%	.	.	.	.
CNC(=O)c1cccc(-c2cnc3[nH]cc(CC(=O)N4CCCC4)c3c2)c1	?	i	?	-9%[70.6 µM]	.	.	.
COc1cccc(C(=O)N2CCN(CCn3nc4n(c3=O)CCCC4)CC2)c1	3%	.	0%	.	.	.	.
CCOC(=O)C1(Cc2cccc(Cl)c2)CCCN(Cc2cnn(C)c2)C1 (stereo unspecified)	?	i	-30%	4%	.	.	.
CSc1ccc(-c2nc3c([nH]2)CC(C)(C)CNC3=O)cc1	?	13µM*	-24%	-23%	32%	17%	?
Cc1ccc(CNC(=O)c2ccc3c(c2)CN(C2CCC2)CCO3)cc1	-18%	i	-16%	-1%	.	.	.
COc1cccc(-c2ccc(-c3nc(C4CCOC4)no3)o2)c1 (stereo unspecified)	?	4.5µM*	?	-20%	21%	15%	?
O=C(NCCCc1ccccc1)C1CN(Cc2ccccc2)C(=O)N1 (stereo unspecified)	-21%[172 µM]	i	-23%[138 µM]	-6%[70.6 µM]	.	.	.
COc1ccccc1OCc1nc2ccccc2n1Cc1ccccc1	.	.	.	.	15%	9%	?
Cc1cc(C)cc(C(=O)N2CCC(n3cc(-c4nc(C)no4)nn3)CC2)c1	-13%	i	-30%	5%	.	.	.
O=C(NCCC1CCN(C(=O)Nc2cc(F)cc(F)c2)CC1)c1ccc(F)cc1	?	14µM*	?	-22%	17%	11%	-18%
COc1ccc(CC(=O)Nc2cnc(-c3ccc(C)cc3)nc2)cc1	-11%	?	-7%	-1%	.	.	.
CC(C)(C)c1nnc2ccc(C(=O)NC3CCCCC3)cn12	0%[172 µM]	.	-29%[138 µM]	.	.	.	.
Cc1ccc(C(=O)NC2CC2)cc1-c1ccc2[nH]ncc2c1	.	.	.	.	17%	12%	-16%
Cn1c([C@H]2CCN(C3CCCCC3)C2)nc2ccccc21	?	7.1µM*	?	-26%[70.6 µM]	18%[65.7 µM]	12%[65.7 µM]	?
CN(CCc1ccccn1)[C@H]1[C@@H]2OC[C@@H](O2)[C@@H](NCc2ccccn2)[C@@H]1O	i	i	3%[174 µM]	4%[70.6 µM]	.	.	.
COc1ccc(-c2ccccc2C(=O)N2CCC(NC(=O)c3ccccc3)CC2)nn1	?	.	-23%	.	.	.	.
O=C(O)C[C@@H]1CCN(S(=O)(=O)c2ccc(F)cc2)C[C@@H]1CC1=NCCc2cc(F)ccc21	2%	i	-21%	-6%	.	.	.
CN1C(=O)[C@@H]2C[C@@H](CN2Cc2ccccc2)Oc2ccccc21	3%[172 µM]	i	-7%[138 µM]	-2%[70.6 µM]	.	.	.
Cc1ccc(-c2cccc(CN3CCCC(NC(=O)c4cccc(Cl)c4)C3)c2)cc1Cl (stereo unspecified)	-5%	.	-22%	.	.	.	.
Cc1ccc(C(=O)NC2CCCN(c3cc(-c4ccc(F)cc4)[nH]n3)C2)cc1 (stereo unspecified)	?	i	?	0%	.	.	.
Cc1noc(C)c1CC(=O)N1C[C@@H](Oc2ccccc2)C[C@@H]1C(=O)N1CCOCC1	-3%	i	-12%	8%	.	.	.
CC(C)CNC(=O)c1cc(-c2cc(Cl)cc(Cl)c2)c2nncn2n1	i	.	-28%	.	.	.	.
SMILES	HEK293 tox	FLuc inh-1	NIH3T3 tox	hNpr1 antagonist	FLuc SDR -ATP	FLuc SDR ATP	FLuc inh-2
CCOc1ccc(-c2cc(CCCC(=O)NCCc3ccc(OC)c(OC)c3)no2)cc1	.	.	.	.	19%	?	?
O=C(O)CCn1ncc2cc(OCc3ccc(-c4cccc(CO)c4)cc3)ccc21	-7%[172 µM]	20µM*	?	-5%[70.6 µM]	0%[49.3 µM]	1%[49.3 µM]	?
CC(=O)Nc1cccc(-c2nc(N3CCOCC3)cc3c2CN(Cc2cnn(C)c2)C3=O)c1	-21%	i	?	9%	.	.	.
CN(CCc1ccccn1)c1ccc(-c2nc(COc3ccccc3)no2)cn1	35µM*	8.9µM*	?	?	13%	15%	?
Cc1ccc2oc(=O)c(-c3nc(-c4cccs4)no3)cc2c1	.	.	.	.	14%	13%	-14%
CCc1cccc(NC(=O)C2(Cc3ccccc3)CCCCC(=O)N2)c1 (stereo unspecified)	?	.	-12%	.	.	.	.
CSCc1nc(-c2ccncc2)nn1Cc1ccc2c(c1)OCO2	?	4.5µM*	?	11µM*	10%	19%	-13%
Nc1nccc(-c2c(-c3ccc(F)cc3)ncn2C2CCNCC2)n1	.	.	.	.	15%	8%	3%
Cn1ncc2c(C(=O)NCc3ccc(F)cc3F)cc(-c3ccc(C(F)(F)F)cc3)nc21	-3%	.	-26%	.	.	.	.
Cc1c(C(=O)NCc2cccc(Br)c2)oc2ccc3c(c12)C(=O)CC(C)(C)O3	.	.	.	.	17%	10%	?
CCCN(CCC)C(=O)[C@@]12CCCC[C@H]1N(CCC(C)C)C(=O)CC2	?	i	?	-9%	.	.	.
O=c1cc(-c2cccnc2)oc2c(NCC3CCOCC3)nccc12	-14%[172 µM]	i	?	-1%[70.6 µM]	.	.	.
Cc1ccc(N2CCN(c3nc(C(=O)O)cs3)CC2)cc1	-2%	1.4µM*	-6%	-16%	13%	?	2µM*
COc1ccc(C(=O)Nc2cc(-c3nc4ccccc4s3)ccc2OC)cc1	.	.	.	.	13%	10%	?
O=C(c1ccccc1F)N1CCC(C(=O)N2CCCC(c3nc4ncccc4[nH]3)C2)CC1 (stereo unspecified)	-10%	.	-21%	.	.	.	.
c1c(-c2nc(C3CCOC3)no2)sc2c1CCCC2 (stereo unspecified)	?	0.63µM*	?	8.9µM*	21%	?	5.6µM*
CCOc1ccccc1CN1CCC2(CCN(C(=O)Nc3ccc(Cl)cc3)CC2)Oc2ccccc21	?	?	?	-6%	.	.	.
COc1ccc(CNC(=O)C[C@@H]2C[C@@H](C(C)C)[C@H](CNC(=O)c3ccc(C#N)cc3)C=C2C)cc1	?	i	?	-10%	.	.	.
COCCCN(CCC(=O)NCCc1ccccc1)C(=O)c1cc(C)oc1C	?	i	?	-2%	.	.	.
COc1cccc(-c2noc(-c3ccc(N4CCCC(CO)C4)nc3)n2)c1OC (stereo unspecified)	?	1.8µM*	?	-29%	?	?	2.8µM*
O=C(O)c1cccc(-c2noc(-c3cccc(Cl)c3)n2)c1	.	.	.	.	12µM*	0.022µM*	0.007µM*
Cn1ccc2c(C(=O)NCCc3cnc[nH]3)nc(-c3ccc(N4CCOCC4)cc3)cc21	?	1µM*	?	-2%[70.6 µM]	?	?	4.5µM*
Cn1ccc2c(C(=O)NCCc3cnc[nH]3)nc(-c3cccc(CO)c3)cc21	?	i	?	-9%[70.6 µM]	.	.	.

Screening results as filed in PubChem BioAssay.
